The campaign covered roughly 16,000 compounds. About 5,700 (36%) were called active. Another 24% or so got no clear call; they are omitted. The call rests on the fitted dose curve; in most records, active means well fitted curve in the direction sought with a large enough effect; inconclusive means small, poorly fitted or top-dose-only effect, or effect the other way; inactive means no such curve, though single readings can be large or run the other way. This is one part of the list.
On the % scale 0 is the no-effect control and ±100 the full control effect.

Chain of Cytochrome P450 1A2 (Homo sapiens) (P05177 whole entry, looked up): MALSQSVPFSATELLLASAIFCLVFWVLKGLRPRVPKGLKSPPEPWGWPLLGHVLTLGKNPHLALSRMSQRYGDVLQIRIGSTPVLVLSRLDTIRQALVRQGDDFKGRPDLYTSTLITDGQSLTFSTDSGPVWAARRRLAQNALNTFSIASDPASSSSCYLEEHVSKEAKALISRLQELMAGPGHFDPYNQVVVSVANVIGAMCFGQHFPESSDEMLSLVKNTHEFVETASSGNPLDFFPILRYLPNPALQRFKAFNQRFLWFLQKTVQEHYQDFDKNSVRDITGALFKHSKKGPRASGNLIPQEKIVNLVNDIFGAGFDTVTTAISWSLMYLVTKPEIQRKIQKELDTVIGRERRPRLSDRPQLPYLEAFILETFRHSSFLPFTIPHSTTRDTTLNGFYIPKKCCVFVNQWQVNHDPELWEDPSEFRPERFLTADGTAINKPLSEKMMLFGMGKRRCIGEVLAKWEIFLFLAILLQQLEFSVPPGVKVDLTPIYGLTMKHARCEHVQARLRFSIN

The assay addresses Cytochrome P450 1A2 (Homo sapiens) (UniProt P05177). Nature of the assay: Cytochrome panel assay with activity outcomes. Particulars: recombinant CYP, pro-luciferin dealkylation, luminescence, p450-cyp1a2; series mostly up to 57.1 µM; activity, negative = inhibition: at the top concentration.
For `Nc1nc(N)c2[nH]c(CNc3ccc(C(=O)O)cc3)nc2n1`, the activity, negative = inhibition was -9.57% [at 11.4 µM] (inactive).

What is called AC50 is the concentration at which the activity in the assay is half-maximal. Take `Cc1ccccc1-c1nc(N(C)C)c2ccccc2n1`: the concentration at half-maximal activity (AC50) was 631 nM (active).

`Cc1cccc(CNc2ccnc(-c3ccccc3Cl)n2)c1`: the concentration at half-maximal activity (AC50) is 1580 nM (active).

For `Cc1c(NC(=O)C23CC4CC(CC(C)(C4)C2)C3)c(=O)n(-c2ccccc2)n1C`, the “activity, negative = inhibition” value was -19.4% (inactive).

For `COC(=O)CNC(=O)CN1C(=O)N(c2ccccc2)C(N(O)C(=O)Nc2ccccc2)C1(C)C` (stereo not drawn), the “activity, negative = inhibition” value is -12.4% (inactive).

With `CC(=O)NCCc1ccc(O)c(O)c1`, the “activity, negative = inhibition” value is -2.4% (inactive).

As to `CN(C)CCCN1c2ccccc2Sc2ccc3ccccc3c21`, the activity, negative = inhibition was -2.18% [at 2.29 µM] (inactive).

As to `COc1ccccc1-c1nc(N(C)C)c2ccccc2n1`, the AC50 is 398 nM (active).

Regarding `CC1=CC(=O)CC(C)(C)[C@]1(O)/C=C\C(C)=C\C(=O)O`, the activity, negative = inhibition is -7.1% [at 11.4 µM] (inactive).

In the case of `NC(=NCc1ccc(Cl)c(Cl)c1)NC(=O)c1nc(Cl)c(N)nc1N`, the half-maximal activity concentration (AC50) is 10000 nM (active).

`COc1cc(C2C(C(=O)OCCC#N)=C(C)NC3=C2S(=O)(=O)c2ccccc23)cc(OC)c1OC` (stereo not drawn): the “activity, negative = inhibition” value is -20.5% (inactive).

On to `CC(C)(C)NC(=O)Cn1cnc([N+](=O)[O-])n1`, for which the “activity, negative = inhibition” value was 18.8% (inactive).

`COc1cc(C)nc(N2CCCC(C(=O)Nc3cc(Cl)ccc3OC)C2)n1` (stereo not drawn): the AC50 was 3550 nM (active).

`O=C(COc1ccccc1)Nc1ccc(-c2nnc(-c3ccco3)o2)cc1`: the “activity, negative = inhibition” value is 7.06% (inactive).

Take `CN(C)c1nc(-c2ccccc2C(F)(F)F)nc2ccccc12`: the concentration at half-maximal activity (AC50) is 251 nM (active).

Take `CC1(C)CC(=O)C/C(=N/NC(=O)CCCOc2ccc(Cl)cc2Cl)C1`: the AC50 is 15800 nM (active).

Regarding `COc1ccc(/C=N/NC(=O)CCCOc2ccc(Cl)cc2Cl)cc1[N+](=O)[O-]`, the half-maximal activity concentration (AC50) was 1260 nM (active).

As to `O=C(Nc1cccc(F)c1)N1CC[C@@]2(CCCNC2)C1`, the “activity, negative = inhibition” value is -12.5% (inactive).

With `CC(C)CN1CCCC2(CCN(C(=O)c3csnn3)CC2)C1`, the “activity, negative = inhibition” value was -9.16% (inactive).

With `CCOC(=O)c1[nH]c2ccc(Cl)cc2c1-c1ccccc1`, the AC50 is 398 nM (active).

`COc1ccc(-n2c(N)c(C(=O)NCc3ccco3)sc2=S)cc1`: the concentration at half-maximal activity (AC50) is 11200 nM (active).

In the case of `CN(C)C[C@H]1CCC[C@@H](CN(C)C)C1=O`, the activity, negative = inhibition is -12.2% [at 11.4 µM] (inactive).

As to `O=C(CC1C(=O)N(c2ccc(Cl)cc2)C(=S)N1CCc1ccncc1)Nc1ccc(F)cc1` (stereo not drawn), the AC50 is 5010 nM (active).

With `CC(=O)Nc1cccc(C(=O)OCc2ccc(C(=O)Oc3ccc(Cl)cc3)cc2)c1`, the “activity, negative = inhibition” value was -6.94% (inactive).

As for `CN(C)c1ccc(-c2nc(Nc3ccncc3)c3ccccc3n2)cc1`, the concentration at half-maximal activity (AC50) is 501 nM (active).

For the compound `CC(C)Oc1ccc(C2CC(=O)NC3=C2C(=O)CCC3)cc1` (stereo not drawn), the “activity, negative = inhibition” value is -14.5% (inactive).

In the case of `CN(C)c1nc(-c2cccnc2)nc2ccccc12`, the concentration at half-maximal activity (AC50) is 126 nM (active).

As to `C=CCn1c(SCC(=O)NC2CCCCC2)nnc1C1CCCCC1`, the “activity, negative = inhibition” value was 1.5% (inactive).

Consider `CN(C)c1ccc(-c2nc(N(C)C)c3ccccc3n2)cc1`, for which the AC50 was 251 nM (active).

Consider `Clc1ccccc1-c1nccc(NCc2ccccc2)n1`, for which the AC50 was 3160 nM (active).

Take `Cc1cccc(-c2noc(-c3cc4ccccc4oc3=O)n2)c1`: the concentration at half-maximal activity (AC50) was 3160 nM (active).

On to `S=C(CSc1ccccc1)Nc1cccc2ccccc12`, for which the concentration at half-maximal activity (AC50) was 1260 nM (active).

As for `Cc1ccccc1NS(=O)(=O)c1ccc2[nH]cc(C(=O)N(C)Cc3ccco3)c(=O)c2c1`, the AC50 was 15800 nM (active).

Regarding `CC1CCN(CCc2nc3cc(NC(=O)NC4CCCCC4)ccc3n2C)CC1`, the “activity, negative = inhibition” value was 3.24% (inactive).

Take `O=C(Nc1nnc(COc2ccc(Cl)cc2)s1)c1ccc([N+](=O)[O-])cc1`: the “activity, negative = inhibition” value is 8.11% (inactive).

For `CNc1nc(-c2ccc(N(C)C)cc2)nc2ccccc12`, the AC50 is 200 nM (active).

In the case of `CCOC(=O)Cc1cc(=O)n2[nH]c(C)c(-c3ccccc3)c2n1`, the AC50 is 12600 nM (active).

For `Cc1cccc(CNc2ccnc(-c3ccccc3CN(C)C)n2)c1`, the half-maximal activity concentration (AC50) was 3160 nM (active).

Take `COCC(=O)N1CCC[C@@]2(CCN(C(=O)Nc3ccc(OC)cc3)C2)C1`: the “activity, negative = inhibition” value was -18.5% (inactive).

Consider `CCOc1ccc(C2=[N+]([O-])C(C)(C)N(O)C2(C)C)cc1`, for which the “activity, negative = inhibition” value was 4.46% (inactive).

With `CCN1C(=O)[C@H]2[C@H]3[C@H](O)[C@H](O)C/C(=N/OC[C@@H](C)[C@H](OCc4ccccc4)C(C)C)[C@@H]3CC[C@@H]2C1=O`, the activity, negative = inhibition is -11.8% [at 11.4 µM] (inactive).

As to `Cn1c(-c2ccccc2)cnc1N`, the AC50 is 17800 nM (active).

`COc1ccc(OCc2nnc(SCC(=O)O)n2N)cc1`: the “activity, negative = inhibition” value is -20.8% (inactive).

For `COC(=O)CCC(=O)NNC(=O)CCCOc1ccc(Cl)cc1Cl`, the AC50 was 12600 nM (active).

With `CN(C)c1nc(-c2ccoc2)nc2ccccc12`, the AC50 is 501 nM (active).

`COc1cc(C(=O)NC(=S)Nc2ccc(Cl)c(C(=O)O)c2)cc(OC)c1OC`: the “activity, negative = inhibition” value is -16.2% (inactive).

For the compound `O=c1cc(O)cc(/C=C\c2ccc(O)c(O)c2)o1`, the “activity, negative = inhibition” value was -7.95% (inactive).

On to `COc1ncc2nc(-c3cccs3)c(=O)n(C)c2n1`, for which the AC50 was 2000 nM (active).

Source of the values: PubChem BioAssay AID1851 (National Center for Advancing Translational Sciences (NCATS), 2009).
